Test systems include SK-MEL-2 melanoma; EKVX NSCLC; SN12C renal; UO-31 renal; TK-10 renal; A498 renal; CCRF-CEM leukemia; MOLT-4 leukemia; SR leukemia.
What all share (test): NCI-60 one-dose screen, 48 h (100 = growth as untreated, 0 = no growth, -100 = all killed)
Settings in all cases: 10 µM unless noted

Compounds without any hit were thinned out: in the full panel of roughly 83,000, 20% have a hit.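 Assay: single dose, 48 h. Readout: percent growth (0 = no net growth; negative = cell death). Active: <10.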 Unmarked numbers belong to inactive results. Calls of active or inactive are those of the source.

Regarding `Cc1ccc(C2CC(c3ccc(Nc4nc(NCCO)nc(NCCO)n4)cc3)=NN2c2ccc(Cl)cc2)cc1` (stereo not given), the growth in the assay with SK-MEL-2 melanoma is 70.6%; in the assay on EKVX NSCLC, 65.7%; in the assay on SN12C renal, 82.4%; in the assay on UO-31 renal, 62.3%; in the assay on TK-10 renal, 82.6%; in the assay with A498 renal it was 86.1%. Moreover, the growth in the assay on CCRF-CEM leukemia is 31.8%; with MOLT-4 leukemia it was 32.3%; in the assay with SR leukemia, 26.2%.

For `O=C1[C@@H](OS(=O)(=O)CC(F)(F)F)[C@H](c2ccc(F)cn2)N1c1cc2c3ccccc3ccc2c2ccccc12`, the growth was 89.9% in the assay on SK-MEL-2 melanoma; 87.6% in the assay on EKVX NSCLC; 80.7% in the assay on SN12C renal; 62.1% in the assay on UO-31 renal; 88.4% in the assay on TK-10 renal; 83.6% in the assay on A498 renal. Moreover, the growth in the assay on CCRF-CEM leukemia is 9.13% (active); in the assay with MOLT-4 leukemia, 0.0781% (active); in the assay on SR leukemia, 4.47% (active).

Regarding `O=C(Nc1nccs1)c1noc2ccccc12`, the growth in the assay with SK-MEL-2 melanoma was 109%; in the assay with EKVX NSCLC, 88.6%; with SN12C renal it was 97.1%; with UO-31 renal, 86.1%; in the assay on TK-10 renal, 133%; in the assay on A498 renal, 101%. In addition, the growth was 85.7% in the assay with CCRF-CEM leukemia, 96.8% with MOLT-4 leukemia and 87% in the assay with SR leukemia.

For the compound `CSc1nc(-c2ccco2)c2c(N)[nH]nc2n1`, the growth in the assay with SK-MEL-2 melanoma was 99.3%; in the assay with EKVX NSCLC it was 81.2%; in the assay with SN12C renal, 109%; with UO-31 renal, 88.3%; in the assay with TK-10 renal, 105%; in the assay on A498 renal, 66.4%. Moreover, the growth in the assay with CCRF-CEM leukemia is 111%; with MOLT-4 leukemia, 82.7%; in the assay with SR leukemia, 76.1%.

With `Cc1c(Cl)cccc1NC(=O)c1sc2nc3c(cc2c1N)COCC3`, the growth was 29.4% in the assay with SK-MEL-2 melanoma; 60.3% with EKVX NSCLC; 44.1% in the assay on SN12C renal; 49.2% in the assay with UO-31 renal; 57% in the assay with TK-10 renal; 21.1% with CCRF-CEM leukemia. For the same compound, the growth with MOLT-4 leukemia was 27.5%; in the assay on SR leukemia it was 15.4%.

As for `COc1ccc(-c2cc(-c3nnc(SCC(=O)Nc4ccc(/C(C)=N\O)cc4)o3)c3ccccc3n2)cc1`, the growth with SK-MEL-2 melanoma is 98%; in the assay on EKVX NSCLC, 103%; with SN12C renal it was 104%; with UO-31 renal it was 97.7%; with TK-10 renal it was 96.4%; in the assay with A498 renal, 101%. For the same compound, the growth is 97.9% with CCRF-CEM leukemia, 106% with MOLT-4 leukemia and 113% in the assay with SR leukemia.

Regarding `CC1(C)CC[C@]2(c3nnc(-c4ccncc4)o3)CC[C@]3(C)C(=CC[C@@H]4[C@@]5(C)CCC(=O)C(C)(C)[C@@H]5CC[C@]43C)[C@@H]2C1`, the growth is 96% with SK-MEL-2 melanoma; 76.3% in the assay with EKVX NSCLC; 79.7% in the assay on SN12C renal; 77.5% with UO-31 renal; 128% in the assay with TK-10 renal; 106% in the assay with A498 renal. Also, the growth in the assay on CCRF-CEM leukemia is 75.5%; in the assay on MOLT-4 leukemia it was 52%; in the assay with SR leukemia, 63.7%.

Turning to `C(=C\c1cn(-c2ccccc2)nc1-c1ccccc1)/c1nnc(-c2c[nH]c3ccccc23)o1`, the growth is 86% with SK-MEL-2 melanoma; 50.8% in the assay with EKVX NSCLC; 27.9% in the assay on SN12C renal; 73.2% in the assay on UO-31 renal; 22.8% in the assay with TK-10 renal; 109% in the assay with A498 renal. The growth with CCRF-CEM leukemia was 78.8%; with MOLT-4 leukemia, 69.4%; in the assay on SR leukemia, 48.1%.

`O=[N+]([O-])c1ccc(N=Nc2c(O)c(N=Nc3cc([N+](=O)[O-])cc([N+](=O)[O-])c3O)cc(N=Nc3cc(S(=O)(=O)O)cc4cc(S(=O)(=O)O)cc(O)c34)c2O)cc1`: the growth was 100% in the assay with SK-MEL-2 melanoma; 102% with EKVX NSCLC; 101% with SN12C renal; 83.2% in the assay on UO-31 renal; 98.6% in the assay with TK-10 renal; 107% in the assay on A498 renal. The growth is 97.2% in the assay on CCRF-CEM leukemia, 86.7% in the assay with MOLT-4 leukemia and 86.1% with SR leukemia.

Regarding `O=C(/C(=C/c1ccc([N+](=O)[O-])cc1)SCc1ccccc1)c1ccc(Cl)cc1`, the growth in the assay on SK-MEL-2 melanoma was 84.5%; with EKVX NSCLC, 72.6%; with SN12C renal, -25.4% (active); with UO-31 renal it was 59.5%; in the assay with TK-10 renal, 103%; in the assay on A498 renal, 76.5%. Besides, the growth in the assay on CCRF-CEM leukemia was 9.82% (active); with MOLT-4 leukemia, 13.5%; in the assay on SR leukemia, -1.55% (active).

As for `CCOC(=O)CC[C@H](NC(=O)c1ccc(NC)c2ccccc12)C(=O)OCC`, the growth with SK-MEL-2 melanoma is 106%; in the assay with EKVX NSCLC it was 89.4%; in the assay on SN12C renal, 90.3%; with UO-31 renal, 93.8%; in the assay with TK-10 renal, 90.6%; with A498 renal, 91%. For the same compound, the growth was 91.2% in the assay with CCRF-CEM leukemia, 98.6% in the assay with MOLT-4 leukemia and 101% in the assay on SR leukemia.

In the case of `CCCCn1c2cc(OCc3cn(-c4ccc(Cl)cc4)nn3)ccc2c2ccnc(C)c21`, the growth in the assay on SK-MEL-2 melanoma was 74.5%; in the assay with EKVX NSCLC, 44.4%; in the assay on SN12C renal, 10.5%; in the assay on UO-31 renal, -16.3% (active); with TK-10 renal it was 15.6%; in the assay with A498 renal it was 62.8%. Also, the growth in the assay on CCRF-CEM leukemia is 30.5%; in the assay on MOLT-4 leukemia it was 6.26% (active); in the assay with SR leukemia, -4.92% (active).

In the case of `CCCn1c(N)c(C(N)=O)sc1=S`, the growth with SK-MEL-2 melanoma was 93.3%; with EKVX NSCLC it was 116%; with SN12C renal, 93.8%; in the assay with UO-31 renal, 79.2%; in the assay on TK-10 renal, 130%; with A498 renal, 98.5%. Besides, the growth is 108% with CCRF-CEM leukemia, 97% in the assay with MOLT-4 leukemia and 66.6% with SR leukemia.

With `OCCNc1nc(NCCO)nc(Nc2ccc(C3=NN(c4cc(Cl)cc(Cl)c4)C(c4ccc(Cl)cc4)C3)cc2)n1` (stereo not given), the growth in the assay with SK-MEL-2 melanoma is 73.7%; in the assay on EKVX NSCLC it was 20.6%; in the assay with SN12C renal, 25.1%; with UO-31 renal, 18.1%; in the assay with TK-10 renal, -2.42% (active); in the assay on CCRF-CEM leukemia, 13.3%. Besides, the figures for the growth with MOLT-4 leukemia and in the assay on SR leukemia were 2.38% (active) and -29.5% (active), respectively.

For `COc1cc(C(=O)Nc2cc(OC)c3ccn(C)c3c2)cc2c1C[C@]1(C)CC[C@@H](O)C(C)(C)[C@H]1O2`, the growth was -7.94% (active) in the assay with SK-MEL-2 melanoma; 33.5% in the assay with EKVX NSCLC; 46.8% with SN12C renal; -5.02% (active) in the assay with UO-31 renal; 36.9% in the assay on TK-10 renal; -23.1% (active) in the assay on A498 renal. In addition, the results for the growth in the assay with CCRF-CEM leukemia, with MOLT-4 leukemia and in the assay with SR leukemia were 5.35% (active), -8.72% (active) and 11.5%, respectively.

Turning to `COc1cc(/C=C/C(=O)/C=C/c2cc3ccc(Cl)cc3[nH]c2=O)ccc1O`, the growth in the assay with SK-MEL-2 melanoma was 89.1%; in the assay with EKVX NSCLC, 94.4%; with SN12C renal it was 63.9%; in the assay on UO-31 renal, 60.3%; with TK-10 renal, 98%; with A498 renal it was 78.8%. Further, the figures for the growth in the assay with CCRF-CEM leukemia, in the assay on MOLT-4 leukemia and with SR leukemia were 23%, 30.3% and 10.8%, respectively.

`O=C1CCC23OC(c4ccccc4N12)C(O)C(O)C3O` (stereo not given): the growth is 94.7% in the assay with SK-MEL-2 melanoma; 107% in the assay with EKVX NSCLC; 103% in the assay on SN12C renal; 86.9% in the assay with UO-31 renal; 89.1% with TK-10 renal; 104% with A498 renal. Also, the growth in the assay with CCRF-CEM leukemia was 101%; with MOLT-4 leukemia it was 98.3%; in the assay on SR leukemia it was 112%.

In the case of `C=C(C)[C@@H]1CC[C@]2(C(=O)OCCOCCOCC[P+](c3ccccc3)(c3ccccc3)c3ccccc3)CC[C@]3(C)[C@H](CC[C@@H]4[C@@]5(C)CC[C@H](C)C(C)(C)[C@@H]5CC[C@]43C)[C@@H]12`, the growth in the assay on SK-MEL-2 melanoma is -71.3% (active); with EKVX NSCLC, -67.2% (active); in the assay with SN12C renal, -75.9% (active); in the assay on UO-31 renal it was -89.8% (active); with TK-10 renal it was -88.6% (active); in the assay on A498 renal, -93.7% (active). Further, the growth in the assay on CCRF-CEM leukemia is -63% (active); with MOLT-4 leukemia, -75.4% (active); with SR leukemia it was -56.8% (active).

For `CCCCc1n(Cc2ccc3ccccc3n2)cc[n+]1Cc1ccc2ccccc2c1`, the growth in the assay with SK-MEL-2 melanoma was -35.7% (active); in the assay on EKVX NSCLC it was 41.7%; in the assay with SN12C renal it was 1.13% (active); in the assay with UO-31 renal, 69.2%; in the assay on TK-10 renal, -5.08% (active); in the assay on A498 renal it was 7.02% (active). Besides, the growth with CCRF-CEM leukemia is 6.45% (active); with MOLT-4 leukemia, 4.42% (active); with SR leukemia, -27.1% (active).

As for `COc1ccc(/C=C/C(=O)Nc2ncnc3nc[nH]c23)cc1`, the growth was 96.2% in the assay on SK-MEL-2 melanoma; 100% in the assay on EKVX NSCLC; 96.2% in the assay on SN12C renal; 87.8% in the assay with UO-31 renal; 103% in the assay with TK-10 renal; 108% in the assay with A498 renal. For the same compound, the figures for the growth in the assay on CCRF-CEM leukemia, in the assay on MOLT-4 leukemia and with SR leukemia were 79.2%, 68.9% and 73.4%, respectively.

On to `COc1cc(C)ccc1Oc1nc(Nc2ccc(N3CCOCC3)cc2)ncc1N=Cc1cc(C(F)(F)F)cc(C(F)(F)F)c1`, for which the growth in the assay on SK-MEL-2 melanoma was 70.2%; with EKVX NSCLC, 81.7%; with SN12C renal, 80.3%; in the assay with UO-31 renal it was 47.6%; with TK-10 renal it was 81.6%; in the assay with A498 renal, 58.8%. The growth in the assay with CCRF-CEM leukemia was 82%; in the assay on MOLT-4 leukemia, 44.7%; in the assay on SR leukemia it was 49.7%.

On to `C=CCn1c(SCC(=O)Nc2ccc(C(=O)/C=C/c3cc(OC)c(OC)c(OC)c3)cc2)nnc1-c1ccc(Cl)cc1`, for which the growth in the assay with SK-MEL-2 melanoma is 26.3%; with EKVX NSCLC, 21.6%; in the assay with SN12C renal, 27.9%; in the assay with UO-31 renal, 26.5%; in the assay on TK-10 renal, 35.9%; in the assay on A498 renal it was 15.6%. For the same compound, the growth was 6.62% (active) with CCRF-CEM leukemia, 7.87% (active) in the assay with MOLT-4 leukemia and 3.83% (active) in the assay on SR leukemia.

In the case of `O=[N+]([O-])c1cccc(CN(Cc2cccc([N+](=O)[O-])c2O)c2ccccc2)c1O`, the growth is 84.7% with SK-MEL-2 melanoma; 77.3% with EKVX NSCLC; 80.6% in the assay on SN12C renal; 39.6% with UO-31 renal; 89.7% in the assay on TK-10 renal; 65.5% in the assay on A498 renal. Moreover, the growth in the assay on CCRF-CEM leukemia was 67.8%; with MOLT-4 leukemia it was 64.6%; with SR leukemia, 55.8%.

The record behind these values is PubChem BioAssay (NCI).
